Measured values published in PubChem BioAssay (Tox21).
Values joined by “and” are separate entries in the source; they are usually repeats but may differ in a detail not shown here. Equal values may be shown once. Where a structure was tested more than once in an assay, its records may differ in their call. Active and inactive are the calls of the source. Where a call stands in place of a potency, no number is given. Unless noted, calls follow the shape of the dose curve; as a rule, active = well fitted curve in the direction sought with a large enough effect in the repeat runs; inconclusive = weak or mixed curves; inactive = no such curve, though single readings can be large; an effect the other way counts as inactive or inconclusive.

How the values were obtained:
[1] = qHTS assay for small molecule agonists of the p53 signaling pathway (AID 651631; calls by dose curve; also: nearly all actives have a fitted effect of over 15% in size; also: potency is read from the fitted curve at half-maximal effect)
In short: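 Testing took place in human colorectal HCT-116 cells with stable p53RE-driven beta-lactamase. After 16 h of compound exposure at 37 °C, a FRET substrate was added and fluorescence recorded 2 h later.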

[2] = qHTS assay for small molecules that induce genotoxicity in human embryonic kidney cells expressing luciferase-tagged ATAD5 (AID 651632); also: nearly all actives have a fitted effect of over 15% in size
In short: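 Increased luciferase signal from ATAD5-tagged reporter cells indicates DNA-damage-driven ATAD5 induction. HEK293T cells are treated for 16 hr at 37C before detection with Amplite.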

[3] = qHTS assay for small molecule agonists of the p53 signaling pathway - cell viability (AID 651633; calls by dose curve; also: nearly all actives have a fitted effect of over 30% in size; also: potency is read from the fitted curve at half-maximal effect)
In short: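 p53RE-bla cells, seeded at 4,000 per well and rested 5 h at 37 C/5% CO2, received compounds in DMSO for 16 h at 37 C. CellTiter-Glo was then added, and luminescence was read after 30 min at room temperature to gauge cytotoxicity.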

[4] = qHTS assay for small molecules that induce genotoxicity in human embryonic kidney cells expressing luciferase-tagged ATAD5 - cell viability (AID 651634; calls by dose curve; also: nearly all actives have a fitted effect of over 25% in size)
In short: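 Cytotoxicity counterscreen in HEK293T cells bearing an ATAD5-luciferase reporter: live-cell protease activity measured by CellTiter-Fluor fluorescence after 15.5 hr compound exposure.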

[5] = qHTS assay for small molecule disruptors of the mitochondrial membrane potential - cell viability (AID 720634; calls by dose curve;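 also: human HepG2 liver cancer cells; nearly all actives have a fitted effect of over 20% in size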)
In short: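 After overnight attachment at 37 C, HepG2 cells received compound or DMSO vehicle for 1 hr. Viability is then taken from ATP-driven luminescence following a 30 min room-temperature CellTiter-Glo step.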

[6] = qHTS assay to test for compound auto fluorescence at 590 nm (red) in HepG2 cells (AID 720674)
In short: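 Rose Bengal sodium served as the red fluorophore standard. HepG2 monolayers (overnight attachment, MEM with 10% FBS) were exposed to test compounds for 1 hr at 37 C and read at Ex 540/Em 590 nm.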

[7] = qHTS assay to test for compound auto fluorescence at 535 nm (green) in HepG2 cells (AID 720675)
[8] = qHTS assay to test for compound auto fluorescence at 460 nm (blue) in HEK293 cells (AID 720678)
In short: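 HEK293, 2,000 cells/well, 10% dialyzed FBS; attach 4-5 hr 37C; pin compound or DMSO; o/n 37C/5% CO2; fluorescence 405/460 nm; triamterene-equivalent units.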

[9] = qHTS assay to test for compound auto fluorescence at 590 nm (red) in HEK293 cells (AID 720679)
In short: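 Intensity at 540nm excitation and 590nm emission is reported as Rose Bengal sodium-equivalent autofluorescence. Measurements followed overnight exposure (37C, 5% CO2) of HEK293 cells, 2,000 per well, to 23 nL compound.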

[10] = qHTS assay to test for compound auto fluorescence at 535 nm (green) in HEK293 cells (AID 720680)
[11] = qHTS assay to test for compound auto fluorescence at 460 nm (blue) in HEK293 cell free culture (AID 720681)
In short: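 Test compounds were pinned into cell-free culture medium (DMEM with 10% FBS) and fluorescence was read directly at Ex/Em 405/460 nm. Signals were expressed as fluorescence equivalents of triamterene, with DMSO vehicle as control.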

[12] = qHTS assay to test for compound auto fluorescence at 535 nm (green) in HEK293 cell free culture (AID 720682)
In short: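 DMEM + 10% FBS, cell-free; cpd or DMSO pinned in; Ex485/Em535 read; output as fluorescein-equivalent signal.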

[13] = qHTS assay to test for compound auto fluorescence at 590 nm (red) in HEK293 cell free culture (AID 720683)
In short: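 Tox21 10K library compounds were pinned into cell-free DMEM with 10% FBS and fluorescence was read at excitation 540 nm. Activity is expressed as Rose Bengal sodium equivalency.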

[14] = qHTS assay to test for compound auto fluorescence at 590 nm (red) in HepG2 cell free culture (AID 720684)
In short: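 Red fluorescence (540 nm excitation, 590 nm emission) was measured after compound transfer into cell-free MEM supplemented with 10% FBS. Values are equivalencies against Rose Bengal sodium.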

[15] = qHTS assay to test for compound auto fluorescence at 460 nm (blue) in HepG2 cell free culture (AID 720685)
In short: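 Compound (23 nL) or DMSO pinned into cell-free MEM with 10% FBS; blue fluorescence read at 405/460 nm excitation/emission, expressed as auto-fluorescence equivalency to triamterene.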

[16] = qHTS assay to test for compound auto fluorescence at 535 nm (green) in HepG2 cell free culture (AID 720686)
[17] = qHTS assay to test for compound auto fluorescence at 460 nm (blue) in HepG2 cells (AID 720687)
In short: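 Cells (2,000/well in MEM with 10% FBS) attached overnight at 37 C, then were exposed to compound or DMSO for 1 hr at 37 C, 5% CO2. Fluorescence read at Ex/Em 405/460 nm, expressed as triamterene-equivalent signal.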

[18] = molecular target: Glucocorticoid receptor (Homo sapiens) (UniProt P04150); assay: qHTS assay to identify small molecule agonists of the glucocorticoid receptor (GR) signaling pathway (AID 720691; active = well fitted activation curve with a large enough effect in the signal ratio in the repeat runs, not every such curve was filed as active; inconclusive = weak or mixed curves, or effect the other way; inactive = no such curve, though single readings can be large or run the other way; the % refers to the signal ratio; also: potency is read from the fitted curve at half-maximal effect); details: GR-bla HeLa, beta-lactamase reporter ratio, 18 h; activation: at 62.4 µM (top of the series)
Chain of Glucocorticoid receptor (Homo sapiens) (P04150 whole entry, looked up): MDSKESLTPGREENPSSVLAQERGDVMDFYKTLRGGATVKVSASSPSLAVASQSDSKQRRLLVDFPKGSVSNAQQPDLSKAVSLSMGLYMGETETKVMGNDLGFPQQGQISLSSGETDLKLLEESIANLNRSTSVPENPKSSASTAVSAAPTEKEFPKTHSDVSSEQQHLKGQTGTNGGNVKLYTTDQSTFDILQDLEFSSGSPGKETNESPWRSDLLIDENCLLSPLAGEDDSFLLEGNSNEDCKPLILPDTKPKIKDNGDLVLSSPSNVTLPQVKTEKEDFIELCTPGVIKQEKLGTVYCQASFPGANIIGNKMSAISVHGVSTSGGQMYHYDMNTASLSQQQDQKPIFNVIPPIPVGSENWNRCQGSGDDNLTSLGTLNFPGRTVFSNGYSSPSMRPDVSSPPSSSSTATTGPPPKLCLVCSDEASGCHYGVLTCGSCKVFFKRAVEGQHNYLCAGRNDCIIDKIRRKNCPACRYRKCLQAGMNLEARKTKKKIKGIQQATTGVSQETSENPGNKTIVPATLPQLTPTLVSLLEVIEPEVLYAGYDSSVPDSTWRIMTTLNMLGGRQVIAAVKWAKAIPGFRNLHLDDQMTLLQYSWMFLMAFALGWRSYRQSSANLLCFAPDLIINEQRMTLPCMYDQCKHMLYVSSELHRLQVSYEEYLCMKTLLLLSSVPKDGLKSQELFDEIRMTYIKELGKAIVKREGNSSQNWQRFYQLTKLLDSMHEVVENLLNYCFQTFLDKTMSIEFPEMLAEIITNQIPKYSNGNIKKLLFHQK
In short: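 Agonist mode in a HeLa line carrying a GRE-controlled beta-lactamase reporter. Compounds act for 18 h at 37 C before a 2 h room-temperature FRET substrate step and fluorescence reading.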

[19] = molecular target: Glucocorticoid receptor (Homo sapiens) (UniProt P04150); assay: qHTS assay to identify small molecule antagonists of the glucocorticoid receptor (GR) signaling pathway (AID 720692; active = well fitted inhibition curve with a large enough effect in the signal ratio in the repeat runs, not every such curve was filed as active; inconclusive = weak or mixed curves, or effect the other way; inactive = no such curve, though single readings can be large or run the other way; the % refers to the signal ratio)
In short: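 Cells plated, rested 4 h at 37 C/5% CO2; compounds in DMSO pin-transferred; dexamethasone added to 5 nM final; 18 h at 37 C; B/G FRET substrate added, 2 h room temperature; fluorescence measured.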

[20] = qHTS assay for small molecule disruptors of the mitochondrial membrane potential (AID 720635); also: potency is read from the fitted curve at half-maximal effect
In short: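 HepG2 cells (2,000/well) attached overnight at 37C, then took compound for 1 hr at 37C, 5% CO2. Mito-MPS dye was added for 30 min; fluorescence was read at 490/535 nm (monomers) and 540/590 nm (aggregates).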

Compound | Potency [1] | Potency [2] | Potency [3] | Potency [4] | Potency [5] | outcome [6] | Potency [7] | Potency [8] | outcome [9] | outcome [10] | Potency [11] | outcome [12] | outcome [13] | outcome [14] | Potency [15] | Potency [16] | Potency [17] | Potency [18] | Potency [19] | Potency [20]
CN[C@@H]1[C@@H](O[C@H]2O[C@H](CO)[C@@H](N)[C@H](O)[C@H]2O)O[C@H]2C[C@@H](N)[C@@H](O[C@H]3[C@H](O)[C@@H](O)[C@H](N)C[C@@H]3N)O[C@@H]2[C@@H]1O | inactive | inactive | inactive | inactive | inactive | inactive | inactive | inactive | inactive | inactive | inactive | inactive | inactive | inactive | inactive | inactive | inactive | inactive | inactive | –
CN1C(=O)C[C@@H](C(=O)N[C@@H](Cc2cnc[nH]2)C(=O)N2CCC[C@H]2C(N)=O)NC1=O | inactive | inactive | inactive | inactive | inactive | inactive | inactive | inactive | inactive | inactive | inactive | inactive | inactive | inactive | – | inactive | inactive | – | – | –
C[C@@H]1O[C@@H]1P(=O)(O)O | inactive | inactive | inactive | inactive | inactive | inactive | inactive | inactive | inactive | inactive | inactive | inactive | inactive | inactive | inactive | inactive | inactive | inactive | inactive | –
Cc1c(N)nc([C@H](CC(N)=O)NC[C@H](N)C(N)=O)nc1C(=O)N[C@H](C(=O)N[C@H](C)[C@@H](O)[C@H](C)C(=O)N[C@H](C(=O)NCCc1nc(-c2nc(C(=O)NCCCCN=C(N)N)cs2)cs1)[C@@H](C)O)[C@@H](O[C@@H]1O[C@@H](CO)[C@@H](O)[C@H](O)[C@@H]1O[C@H]1O[C@H](CO)[C@@H](O)[C@H](OC(N)=O)[C@@H]1O)c1cnc[nH]1 | 841 nM (active) and 66.8 nM (active) | inactive | inactive | inactive | inactive | inactive | inactive | inactive | inactive | inactive | inactive | inactive | inactive | inactive | inactive | inactive | inactive | 848 nM [inconclusive] (active) and inactive | inactive | –
CC1(C)S[C@@H]2[C@H](NC(=O)[C@H](N)c3ccc(O)cc3)C(=O)N2[C@H]1C(=O)O | inactive | inactive | inactive | inactive | inactive | inactive | inactive | – | inactive | inactive | – | inactive | inactive | inactive | – | inactive | inactive | – | – | –
C/C=C/C1=C(C(=O)O)N2C(=O)[C@@H](NC(=O)[C@H](N)c3ccc(O)cc3)[C@H]2SC1 | inactive | inactive | inactive | inactive | inactive | inactive | – | – | inactive | inactive | inactive | inactive | inactive | inactive | inactive | inactive | inactive | inactive | inactive | –
CCCCCCCCCC(=O)NO | inactive | inactive | inactive | inactive | inactive | inactive | – | inactive | inactive | inactive | inactive | inactive | inactive | inactive | inactive | inactive | inactive | – | – | –
NC(=O)C1c2ccccc2CCc2ccccc21 | inactive | inactive | inactive | inactive | inactive | inactive | inactive | inactive | inactive | inactive | inactive | inactive | inactive | inactive | – | inactive | – | inactive | inactive | –
C=C(Nc1ccc(OCC)cc1)Nc1ccc(OCC)cc1 | inactive | inactive | inactive | inactive | inactive | inactive | – | inactive | inactive | inactive | inactive | inactive | – | inactive | – | inactive | inactive | – | – | –
O=C(O)COc1ccc(C(=O)c2cccs2)c(Cl)c1Cl | inactive | inactive | inactive | inactive | inactive | inactive | inactive | inactive | inactive | inactive | inactive | inactive | inactive | inactive | inactive | inactive | inactive | inactive | inactive | –
Cc1cc(C(=O)NCCc2ccc(S(=O)(=O)NC(=O)NN3CCCCCC3)cc2)no1 | inactive | – | inactive | inactive | inactive | inactive | inactive | inactive | inactive | – | inactive | inactive | inactive | inactive | inactive | inactive | inactive | – | – | –
NC(=O)c1cc[n+](CC2=C(C(=O)O)N3C(=O)[C@@H](NC(=O)C(c4ccccc4)S(=O)(=O)[O-])[C@H]3SC2)cc1 (some centres not stated) | inactive | – | inactive | inactive | inactive | inactive | inactive | inactive | inactive | – | inactive | inactive | inactive | inactive | inactive | inactive | inactive | – | – | –
CC(=O)Nc1ccc(OC(C)=O)cc1 | inactive | – | inactive | inactive | inactive | inactive | inactive | inactive | inactive | inactive | inactive | inactive | inactive | inactive | – | inactive | inactive | inactive | inactive | inactive
Cc1cc(CC(C)CC(C)(C)C)n(O)c(=O)c1 (configuration not stated) (tested in a mixture with another compound) | 9.44 µM (active) | – | 29.8 µM (active) | inactive | inactive | inactive | inactive | – | inactive | inactive | inactive | inactive | inactive | inactive | – | inactive | – | – | – | 3.35 µM (active)
